The target of assay [1] is Mast/stem cell growth factor receptor Kit (Homo sapiens) (UniProt P10721). The settings on record: at 1 µM.
Assay [2] has the same target. The note with it: at 10 µM.
The target in assay [3] is Serine/threonine-protein kinase mTOR (Homo sapiens) (UniProt P42345). The note with it: at 1 µM.
The target of assay [4] is Proto-oncogene tyrosine-protein kinase Src (Homo sapiens) (UniProt P12931). The settings on record: at 1 µM.
Target sequence in this assay (P12931 2-536 limits assumed): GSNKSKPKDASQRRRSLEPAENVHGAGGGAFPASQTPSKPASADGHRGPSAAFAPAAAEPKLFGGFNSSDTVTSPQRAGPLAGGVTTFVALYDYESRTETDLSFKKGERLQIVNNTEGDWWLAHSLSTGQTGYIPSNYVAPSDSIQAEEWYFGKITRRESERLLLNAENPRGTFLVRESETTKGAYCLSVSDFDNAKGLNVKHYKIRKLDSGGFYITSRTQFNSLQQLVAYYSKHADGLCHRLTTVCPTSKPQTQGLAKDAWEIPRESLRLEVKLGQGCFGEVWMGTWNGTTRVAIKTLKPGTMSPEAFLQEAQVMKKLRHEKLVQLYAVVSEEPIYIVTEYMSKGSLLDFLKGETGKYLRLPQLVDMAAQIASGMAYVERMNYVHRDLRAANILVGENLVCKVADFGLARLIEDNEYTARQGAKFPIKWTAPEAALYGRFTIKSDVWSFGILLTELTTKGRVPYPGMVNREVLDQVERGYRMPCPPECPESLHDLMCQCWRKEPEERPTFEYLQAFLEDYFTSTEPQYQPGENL
Assay [5] shares this target. The note with it: at 10 µM.
The target of assay [6] is Serine/threonine-protein kinase mTOR (Homo sapiens) (UniProt P42345). The settings on record: at 10 µM.
For assay [7] the target is unchanged. The note with it: at 1 µM. The source holds these as a separate data set.
Assay [8] has the same target. The note with it: at 10 µM. The source holds these as a separate data set.
For assay [9], the target named is T1, Eukaryotic elongation factor 2 kinase (Homo sapiens) (UniProt O00418).
T1 sequence (whole entry): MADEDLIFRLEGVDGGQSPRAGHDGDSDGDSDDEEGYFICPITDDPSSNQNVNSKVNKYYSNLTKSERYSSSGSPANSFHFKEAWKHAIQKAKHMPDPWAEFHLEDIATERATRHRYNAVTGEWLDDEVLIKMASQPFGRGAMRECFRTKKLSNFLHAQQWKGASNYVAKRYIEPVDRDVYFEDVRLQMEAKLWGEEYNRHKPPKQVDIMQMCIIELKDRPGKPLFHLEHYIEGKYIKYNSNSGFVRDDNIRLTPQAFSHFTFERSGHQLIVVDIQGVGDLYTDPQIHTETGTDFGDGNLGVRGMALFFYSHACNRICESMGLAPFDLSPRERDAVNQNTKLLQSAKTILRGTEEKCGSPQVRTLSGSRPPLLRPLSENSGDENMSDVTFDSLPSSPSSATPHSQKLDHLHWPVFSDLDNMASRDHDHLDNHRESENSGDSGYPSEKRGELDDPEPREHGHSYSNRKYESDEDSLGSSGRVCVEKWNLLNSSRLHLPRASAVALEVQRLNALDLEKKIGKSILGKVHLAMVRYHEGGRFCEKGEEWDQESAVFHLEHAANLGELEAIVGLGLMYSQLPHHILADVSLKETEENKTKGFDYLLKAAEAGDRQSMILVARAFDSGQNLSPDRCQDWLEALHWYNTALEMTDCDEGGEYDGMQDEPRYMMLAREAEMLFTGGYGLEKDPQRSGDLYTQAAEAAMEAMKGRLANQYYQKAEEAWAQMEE
The note with it: at 10 µM.

Chain of Mast/stem cell growth factor receptor Kit (Homo sapiens) (P10721 whole entry): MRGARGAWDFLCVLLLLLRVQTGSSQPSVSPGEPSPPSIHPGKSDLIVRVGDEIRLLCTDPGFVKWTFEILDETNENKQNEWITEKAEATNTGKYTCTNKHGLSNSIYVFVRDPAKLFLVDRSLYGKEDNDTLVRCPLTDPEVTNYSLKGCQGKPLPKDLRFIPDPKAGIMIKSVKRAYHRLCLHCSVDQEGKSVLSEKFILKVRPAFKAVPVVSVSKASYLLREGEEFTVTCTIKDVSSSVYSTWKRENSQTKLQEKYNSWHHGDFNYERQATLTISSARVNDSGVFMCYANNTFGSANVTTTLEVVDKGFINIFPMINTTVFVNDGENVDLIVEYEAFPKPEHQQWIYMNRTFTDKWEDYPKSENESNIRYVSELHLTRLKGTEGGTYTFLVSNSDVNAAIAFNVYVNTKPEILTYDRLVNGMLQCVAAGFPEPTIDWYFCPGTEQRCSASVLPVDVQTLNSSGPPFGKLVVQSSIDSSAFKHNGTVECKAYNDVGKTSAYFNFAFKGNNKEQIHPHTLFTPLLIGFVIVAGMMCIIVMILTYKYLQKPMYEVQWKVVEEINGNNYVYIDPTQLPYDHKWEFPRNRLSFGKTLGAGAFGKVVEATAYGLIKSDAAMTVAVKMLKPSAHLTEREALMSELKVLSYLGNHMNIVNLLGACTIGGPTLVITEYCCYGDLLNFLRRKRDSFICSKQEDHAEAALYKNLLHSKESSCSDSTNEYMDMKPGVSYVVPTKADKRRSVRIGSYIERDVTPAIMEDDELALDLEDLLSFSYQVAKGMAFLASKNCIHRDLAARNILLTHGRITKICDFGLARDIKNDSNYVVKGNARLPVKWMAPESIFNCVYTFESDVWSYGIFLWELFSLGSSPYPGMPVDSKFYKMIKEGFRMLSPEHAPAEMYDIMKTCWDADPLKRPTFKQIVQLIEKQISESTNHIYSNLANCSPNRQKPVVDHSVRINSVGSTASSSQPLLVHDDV

The residual activity is the signal under treatment as a percentage of the control signal. In the case of `Nc1nc(Nc2ccc(S(N)(=O)=O)cc2)nn1C(=O)c1c(F)cccc1F`, the figures for the residual activity in [1], in assay [2] and in assay [3] were 100%, 63% and 115%, respectively.
For the compound `Nc1ncnc2[nH]nc(Nc3ccc(F)cc3)c12`, the residual activity stood at 106% in assay [1]; 106% in [2]; 100% in assay [4]; 54% in [5]; 98% in assay [3]; 90% in [6]. The residual activity in assay [7] came out at 91%; in assay [8], 95%.
In the case of `O=C(Nc1ccc(Cl)cc1)c1ccccc1NCc1ccncc1`, the residual activity is 17% in assay [1], -1% in assay [2], 78% in assay [4] and 69% in [8].
Regarding `CC(C)(C)n1nc(Cc2cccc3ccccc23)c2c(N)ncnc21`, the residual activity in [1] is 113%; in [2], 77%; in assay [4], 63%; in assay [5], 24%; in assay [3], 98%; in [6], 97%. Besides, the residual activity in [7] worked out at 120%; in assay [8], 87%.
Turning to `O=C(c1ccccc1)c1ccc(N2CCOCC2)cc1O`, the residual activity is 111% in assay [1]; 96% in assay [2]; 87% in [4]; 93% in [5]; 88% in assay [3]; 94% in assay [6]. In addition, the residual activity worked out at 96% in assay [7] and 54% in assay [8].
Regarding `COc1cc2nccc(Oc3ccc(NC(=O)Nc4cc(C)on4)c(Cl)c3)c2cc1OC`, the residual activity in assay [1] stood at 3%; in assay [2], 0%.
Take `CCN(CC)CCNC(=O)c1c(C)[nH]c(/C=C2\C(=O)Nc3ccc(Cl)cc32)c1C`: the residual activity is -1% in assay [1], 0% in assay [2], 48% in assay [4] and 13% in assay [5].
For `Cc1cc(C)c(/C=C2\C(=O)Nc3ccccc32)[nH]1`, the residual activity in assay [1] was found to be 11%; in [2], 1%; in assay [9], 105%.
For the compound `O=c1cc(N2CCNCC2)oc2c(-c3ccccc3)cccc12`, the residual activity in assay [1] was found to be 97%; in assay [2], 95%; in [4] it was 94%; in [5] it was 99%; in [3], 90%; in assay [6] it was 99%. Moreover, the residual activity in assay [7] is 76%; in assay [8] it was 90%.
On to `O=C1C(Cl)=C(N2C(=O)CCC2=O)C(=O)c2ccccc21`, for which the residual activity in [1] amounted to 101%; in [2] it was 98%; in assay [4], 124%; in assay [5], 89%; in assay [8], 78%.
Regarding `O=C1NC(=O)c2c1c1c3ccccc3[nH]c1n1cncc21`, the residual activity was determined as 11% in assay [1]; 10% in assay [2]; 100% in assay [4]; 64% in assay [5]; 75% in assay [3]; 71% in assay [6]. Further, the residual activity in assay [7] is 86%; in assay [8], 76%.
